# Test results from the supplement of paper PMC11732987, “Enantioselective OTUD7B fragment discovery through chemoproteomics screening and high-throughput optimisation” (Communications Chemistry, 2025).
# Unmarked numbers belong to inactive results.
# Tests used:
# Experiment in all cases: log2 ratio of Biotin-Ahx-Ub-VS probe labelling (fragment/DMSO); higher = less target engagement (more negative = stronger competition), active = hit call of the paper (q ≤ 0.05, log2 ratio ≤ -1)
# Settings in all cases: compound concentration: 200 uM; treatment time: 3 h
# ALG13 = molecular target: T1, ALG13 (UniProt Q9NP73)
# T1 sequence (whole entry): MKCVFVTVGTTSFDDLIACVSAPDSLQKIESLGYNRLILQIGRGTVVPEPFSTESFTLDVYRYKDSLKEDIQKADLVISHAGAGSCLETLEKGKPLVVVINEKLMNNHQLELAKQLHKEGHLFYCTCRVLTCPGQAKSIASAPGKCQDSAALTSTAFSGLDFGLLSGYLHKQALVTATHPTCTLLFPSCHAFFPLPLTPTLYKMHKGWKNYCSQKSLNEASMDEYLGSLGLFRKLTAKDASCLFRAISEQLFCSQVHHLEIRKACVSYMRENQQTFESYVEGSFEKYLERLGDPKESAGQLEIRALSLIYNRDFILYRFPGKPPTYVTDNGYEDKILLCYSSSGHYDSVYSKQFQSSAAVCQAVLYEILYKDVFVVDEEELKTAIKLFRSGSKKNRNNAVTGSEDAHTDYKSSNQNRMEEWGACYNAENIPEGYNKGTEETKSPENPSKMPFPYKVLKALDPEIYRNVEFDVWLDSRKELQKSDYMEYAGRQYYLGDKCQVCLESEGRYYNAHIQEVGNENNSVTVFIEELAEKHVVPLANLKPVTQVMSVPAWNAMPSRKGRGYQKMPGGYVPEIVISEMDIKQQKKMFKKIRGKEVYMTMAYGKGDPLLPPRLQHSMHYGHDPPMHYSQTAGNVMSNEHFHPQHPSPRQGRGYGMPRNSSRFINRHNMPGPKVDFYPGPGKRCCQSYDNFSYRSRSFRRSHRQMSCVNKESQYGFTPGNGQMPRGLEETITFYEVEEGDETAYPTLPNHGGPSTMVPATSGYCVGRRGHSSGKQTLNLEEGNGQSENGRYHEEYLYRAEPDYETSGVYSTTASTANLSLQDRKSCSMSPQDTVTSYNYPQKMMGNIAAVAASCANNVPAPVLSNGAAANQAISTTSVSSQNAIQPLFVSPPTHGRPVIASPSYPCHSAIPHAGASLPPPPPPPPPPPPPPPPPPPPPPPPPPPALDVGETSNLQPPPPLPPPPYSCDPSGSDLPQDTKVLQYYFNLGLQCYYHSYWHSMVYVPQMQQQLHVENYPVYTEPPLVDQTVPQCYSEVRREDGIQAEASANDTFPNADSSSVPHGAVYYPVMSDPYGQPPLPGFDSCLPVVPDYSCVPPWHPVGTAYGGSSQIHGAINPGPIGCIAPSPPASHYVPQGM
# Outline: (§1)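 Triplicate samples of HEK293T lysate, 495 µg each, received fragment at 200 µM or vehicle for 3 h, followed by Biotin-Ahx-Ub-VS (0.5 µM final) for 1 h. After NeutrAvidin enrichment of labelled DUBs and LysC/trypsin digestion, peptides were run by diaPASEF LC-MS/MS. The values are average log2 fragment/vehicle ratios from global-median-normalised Spectronaut label-free quantities, tested by unpaired t-test on proteins having ≥2 unique peptides.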
# ATXN3 = ATXN3 (UniProt P54252)
# Outline: as §1
# BAP1 = molecular target: T2, BAP1 (UniProt Q92560)
# T2 sequence (whole entry): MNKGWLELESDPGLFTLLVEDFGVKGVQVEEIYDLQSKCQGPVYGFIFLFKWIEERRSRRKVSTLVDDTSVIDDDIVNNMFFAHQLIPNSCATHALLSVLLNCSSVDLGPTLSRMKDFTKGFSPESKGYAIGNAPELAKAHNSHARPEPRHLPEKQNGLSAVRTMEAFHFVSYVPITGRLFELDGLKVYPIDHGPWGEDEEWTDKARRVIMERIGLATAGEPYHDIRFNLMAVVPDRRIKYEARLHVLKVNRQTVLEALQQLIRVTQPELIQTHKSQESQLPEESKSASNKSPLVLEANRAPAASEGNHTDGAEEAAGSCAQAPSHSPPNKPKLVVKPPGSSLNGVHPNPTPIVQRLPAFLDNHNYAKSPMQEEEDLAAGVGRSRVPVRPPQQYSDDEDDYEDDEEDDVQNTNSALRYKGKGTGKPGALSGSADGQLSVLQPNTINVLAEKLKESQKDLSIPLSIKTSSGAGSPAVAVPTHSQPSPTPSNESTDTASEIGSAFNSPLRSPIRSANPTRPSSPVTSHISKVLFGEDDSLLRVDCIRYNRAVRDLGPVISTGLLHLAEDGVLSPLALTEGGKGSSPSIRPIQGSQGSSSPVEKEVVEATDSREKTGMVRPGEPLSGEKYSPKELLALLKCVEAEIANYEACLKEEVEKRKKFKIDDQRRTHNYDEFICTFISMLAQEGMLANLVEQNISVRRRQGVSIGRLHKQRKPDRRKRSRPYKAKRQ
# Outline: as §1
# EIF3F = EIF3F (UniProt O00303)
# Outline: as §1
# EIF3H = EIF3H (UniProt O15372)
# Outline: as §1
# FAM105A = molecular target: T3, FAM105A (UniProt Q9NUU6)
# T3 sequence (whole entry): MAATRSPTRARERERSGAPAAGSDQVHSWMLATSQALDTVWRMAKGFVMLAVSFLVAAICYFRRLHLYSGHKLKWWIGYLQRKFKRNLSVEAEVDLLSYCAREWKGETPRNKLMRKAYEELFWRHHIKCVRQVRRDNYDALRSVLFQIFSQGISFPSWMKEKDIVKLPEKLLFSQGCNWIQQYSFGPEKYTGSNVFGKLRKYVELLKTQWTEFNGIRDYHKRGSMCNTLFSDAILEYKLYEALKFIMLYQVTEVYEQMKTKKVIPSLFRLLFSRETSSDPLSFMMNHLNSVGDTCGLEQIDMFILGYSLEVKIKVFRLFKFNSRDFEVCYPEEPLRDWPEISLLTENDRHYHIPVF
# Outline: as §1
# OTUB1 = OTUB1 (UniProt Q96FW1)
# Outline: as §1
# OTUD4 = molecular target: T4, OTUD4 (UniProt Q01804)
# T4 sequence (whole entry): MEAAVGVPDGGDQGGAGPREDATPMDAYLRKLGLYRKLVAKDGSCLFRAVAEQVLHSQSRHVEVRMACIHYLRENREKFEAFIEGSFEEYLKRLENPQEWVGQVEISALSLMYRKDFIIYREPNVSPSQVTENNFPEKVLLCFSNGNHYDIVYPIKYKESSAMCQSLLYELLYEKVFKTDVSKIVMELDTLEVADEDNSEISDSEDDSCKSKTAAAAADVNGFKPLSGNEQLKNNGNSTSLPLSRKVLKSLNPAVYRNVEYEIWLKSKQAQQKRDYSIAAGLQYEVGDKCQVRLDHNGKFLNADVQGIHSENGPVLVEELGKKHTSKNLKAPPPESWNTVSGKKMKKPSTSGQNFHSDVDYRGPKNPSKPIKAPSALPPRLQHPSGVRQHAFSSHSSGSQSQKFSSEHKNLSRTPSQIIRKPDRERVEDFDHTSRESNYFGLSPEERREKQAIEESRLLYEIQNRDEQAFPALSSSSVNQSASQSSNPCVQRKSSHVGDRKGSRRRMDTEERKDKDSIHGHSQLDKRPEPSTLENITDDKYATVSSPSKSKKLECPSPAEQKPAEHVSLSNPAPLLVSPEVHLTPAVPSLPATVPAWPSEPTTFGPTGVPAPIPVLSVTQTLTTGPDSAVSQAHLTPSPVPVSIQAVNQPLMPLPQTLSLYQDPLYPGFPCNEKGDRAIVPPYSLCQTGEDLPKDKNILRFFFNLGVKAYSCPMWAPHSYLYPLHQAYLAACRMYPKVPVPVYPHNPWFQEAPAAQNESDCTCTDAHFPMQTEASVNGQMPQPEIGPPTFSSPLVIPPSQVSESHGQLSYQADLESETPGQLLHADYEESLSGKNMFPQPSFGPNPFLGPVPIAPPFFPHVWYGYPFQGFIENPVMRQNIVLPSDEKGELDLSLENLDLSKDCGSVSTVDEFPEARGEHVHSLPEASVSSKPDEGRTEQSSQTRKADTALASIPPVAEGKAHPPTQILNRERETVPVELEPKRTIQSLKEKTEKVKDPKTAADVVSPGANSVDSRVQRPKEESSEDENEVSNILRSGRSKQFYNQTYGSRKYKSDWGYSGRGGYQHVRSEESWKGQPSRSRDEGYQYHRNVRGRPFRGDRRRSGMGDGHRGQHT
# Outline: as §1
# OTUD5 = molecular target: T5, OTUD5 (UniProt Q96G74)
# T5 sequence (whole entry): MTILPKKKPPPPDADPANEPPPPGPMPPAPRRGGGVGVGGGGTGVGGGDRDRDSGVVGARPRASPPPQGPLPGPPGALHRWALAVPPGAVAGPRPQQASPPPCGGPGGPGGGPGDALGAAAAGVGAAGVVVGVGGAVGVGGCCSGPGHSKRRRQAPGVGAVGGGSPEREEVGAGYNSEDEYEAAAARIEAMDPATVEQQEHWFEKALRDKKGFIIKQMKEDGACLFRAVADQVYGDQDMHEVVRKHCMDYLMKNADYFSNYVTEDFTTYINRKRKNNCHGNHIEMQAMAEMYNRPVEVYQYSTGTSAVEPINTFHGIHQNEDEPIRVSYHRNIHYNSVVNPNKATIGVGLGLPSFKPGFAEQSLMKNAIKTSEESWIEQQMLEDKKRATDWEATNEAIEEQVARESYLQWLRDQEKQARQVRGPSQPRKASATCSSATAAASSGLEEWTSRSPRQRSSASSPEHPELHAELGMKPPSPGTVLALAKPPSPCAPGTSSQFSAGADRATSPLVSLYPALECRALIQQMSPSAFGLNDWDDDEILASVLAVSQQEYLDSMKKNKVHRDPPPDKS
# Outline: as §1
# OTUB1, sequence (Q96FW1 whole entry): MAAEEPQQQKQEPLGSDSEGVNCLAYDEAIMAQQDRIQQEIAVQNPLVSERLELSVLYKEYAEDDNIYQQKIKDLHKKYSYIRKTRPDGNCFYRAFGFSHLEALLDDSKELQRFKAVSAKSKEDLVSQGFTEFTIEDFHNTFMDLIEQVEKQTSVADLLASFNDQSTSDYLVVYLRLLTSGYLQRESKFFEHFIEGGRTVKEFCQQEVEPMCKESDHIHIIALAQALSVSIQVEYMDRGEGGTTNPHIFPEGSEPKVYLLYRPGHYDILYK
# EIF3H, sequence (O15372 whole entry): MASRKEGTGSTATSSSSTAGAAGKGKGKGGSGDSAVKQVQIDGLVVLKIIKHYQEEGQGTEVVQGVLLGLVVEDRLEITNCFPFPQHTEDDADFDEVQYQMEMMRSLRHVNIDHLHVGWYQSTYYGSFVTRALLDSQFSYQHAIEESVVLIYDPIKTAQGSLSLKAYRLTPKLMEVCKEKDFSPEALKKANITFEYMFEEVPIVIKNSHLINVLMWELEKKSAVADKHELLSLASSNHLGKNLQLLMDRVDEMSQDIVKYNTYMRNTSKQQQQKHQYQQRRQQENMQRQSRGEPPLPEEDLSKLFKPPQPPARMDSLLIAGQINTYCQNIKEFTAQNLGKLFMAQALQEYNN
# ATXN3, sequence (P54252 whole entry): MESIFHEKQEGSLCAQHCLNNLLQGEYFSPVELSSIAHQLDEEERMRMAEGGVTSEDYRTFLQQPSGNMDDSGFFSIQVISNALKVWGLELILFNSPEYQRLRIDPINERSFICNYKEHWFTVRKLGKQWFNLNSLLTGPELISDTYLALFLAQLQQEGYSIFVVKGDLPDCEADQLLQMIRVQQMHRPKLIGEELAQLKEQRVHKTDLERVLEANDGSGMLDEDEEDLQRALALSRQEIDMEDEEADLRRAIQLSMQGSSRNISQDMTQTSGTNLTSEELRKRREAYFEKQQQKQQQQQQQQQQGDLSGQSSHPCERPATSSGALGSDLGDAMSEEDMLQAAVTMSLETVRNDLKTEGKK
# EIF3F, sequence (O00303 whole entry): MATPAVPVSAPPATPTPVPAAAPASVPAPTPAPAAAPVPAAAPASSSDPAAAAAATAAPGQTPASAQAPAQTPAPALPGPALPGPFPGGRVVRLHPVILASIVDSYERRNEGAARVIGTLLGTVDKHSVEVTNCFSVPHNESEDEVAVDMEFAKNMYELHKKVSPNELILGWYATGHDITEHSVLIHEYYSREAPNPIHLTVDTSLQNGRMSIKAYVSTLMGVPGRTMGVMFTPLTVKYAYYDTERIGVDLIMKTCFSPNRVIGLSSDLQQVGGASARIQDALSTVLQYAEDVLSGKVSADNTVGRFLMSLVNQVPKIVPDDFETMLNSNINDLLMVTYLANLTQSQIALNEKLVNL
compound,measurement,setting,value
NS(=O)(=O)c1ccc(Cl)c(NC(=O)CCl)c1,log2 ratio of Biotin-Ahx-Ub-VS probe labelling,ALG13,-0.591
same,log2 ratio of Biotin-Ahx-Ub-VS probe labelling,ATXN3,-0.697
same,log2 ratio of Biotin-Ahx-Ub-VS probe labelling,BAP1,-4.06 (active)
same,log2 ratio of Biotin-Ahx-Ub-VS probe labelling,EIF3F,-0.117
same,log2 ratio of Biotin-Ahx-Ub-VS probe labelling,EIF3H,0.198
same,log2 ratio of Biotin-Ahx-Ub-VS probe labelling,FAM105A,0.226
same,log2 ratio of Biotin-Ahx-Ub-VS probe labelling,OTUB1,-0.37
same,log2 ratio of Biotin-Ahx-Ub-VS probe labelling,OTUD4,-2.55 (active)
same,log2 ratio of Biotin-Ahx-Ub-VS probe labelling,OTUD5,-1.72 (active)
